# Results published in PubChem BioAssay (NCATS).
# Results filed as inconclusive are left out. Entries that show only a call come without a potency. Active and inactive are the calls of the source. Calls come from the whole dose curve; as a rule, active = well fitted cell-killing curve with a large enough effect; inconclusive = small, poorly fitted or top-dose-only effect, or effect the other way; inactive = flat fitted curve, though single readings scatter.
# Test system: PA-1
# Assay: Primary qHTS to identify gynecologic anti-cancer compounds using libraries of approved drugs and bioactive compounds (AID 1345084); note: nearly all actives have a fitted effect of over 55% in size
# Conditions: Gynecologic cancer cell panel viability, ATPlite luminescence, 48 h; series mostly up to 57.5 µM
# In short: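 Measured: luminescence after ATPlite addition (15 min, RT). Exposure: 48 h, 37 C, 5% CO2.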
row,SMILES,Potency
1,COCCc1ccccn1,inactive
2,OC1(c2ccccc2)CCNCC1,inactive
3,O=C1NC(c2ccccc2)(c2ccccc2)C(=O)N1COP(=O)(O)O,inactive
4,COC(=O)c1cc(Cl)ccc1OC,inactive
5,COC(=O)CCCCC(CCSS/C(CCO)=C(\C)N(C=O)Cc1cnc(C)nc1N)SC(C)=O (centres undefined),inactive
6,COc1ccc2nc(SCc3ncc(C)c(OC)c3C)[nH]c2c1,inactive
7,Cc1ccc(C(C)OC(=O)C2(C)CCC(C(=O)O)C2(C)C)cc1 (centres undefined),inactive
8,CN(C)CCN1CCN(c2cccc(Cl)c2)C1=O,inactive
9,CCOC(=O)C(=O)CCCCCCl,inactive
10,CCOC(=O)Oc1ccc(CCNC(=O)[C@H](CCSC)NC(C)=O)cc1OC(=O)OCC,inactive
11,COC(=O)c1cc(Cl)c(NC(C)=O)cc1OC,inactive
12,CCN1CCN(c2cc(-c3ccc(F)cc3)c3c(n2)CCCCCC3)CC1,inactive
13,CCCc1ncc(C(=O)O)s1,inactive
14,Cc1coc2ccccc2c1=O,inactive
15,O=C1CC2(CCCC2)CC(=O)N1,inactive
16,COC(=O)/C=C\C(=O)OC,inactive
17,C#CC(C)(CC)OC(=O)c1ccccc1C(=O)O (centres undefined),inactive
18,O=C(O)Cn1c(=O)n(Cc2ccc(Br)cc2F)c(=O)c2ccc(Cl)cc21,inactive
19,CN1CCN(N)CC1,inactive
20,CC(CC(C#N)(c1ccccc1)C(C)C)N(C)C (centres undefined),inactive
21,CCOC(=O)CN1CCCC1=O,inactive
22,CC(C)(C)NCC(O)COc1ccccc1OCC1CCCO1 (centres undefined),inactive
23,CCN(CC)CC(=O)Oc1ccc(NC(C)=O)cc1,inactive
24,COC(=O)/C=C(/C)N,inactive
